# Compounds with a hit are over-represented: about 28% of the library has one in this group of screens.
# CYP2C19 act – human CYP2C19 activators, primary screen, biochemical, luminescence | activation factor at 5 µM | Cytochrome P450 2C19 (Homo sapiens), P33261 | 96,000 tested, under 10 active | recombinant CYP2C19, luciferin-H EGE luminescence; active compounds read high; 0 = fully inhibited enzyme, 1 = untreated enzyme;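 active = activation factor of at least 2 at 5 µM in the primary screen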;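 also: 0 = wells with 2.5 mM tranylcypromine and 1 = vehicle-only wells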
# Target sequence (P33261 whole entry, looked up): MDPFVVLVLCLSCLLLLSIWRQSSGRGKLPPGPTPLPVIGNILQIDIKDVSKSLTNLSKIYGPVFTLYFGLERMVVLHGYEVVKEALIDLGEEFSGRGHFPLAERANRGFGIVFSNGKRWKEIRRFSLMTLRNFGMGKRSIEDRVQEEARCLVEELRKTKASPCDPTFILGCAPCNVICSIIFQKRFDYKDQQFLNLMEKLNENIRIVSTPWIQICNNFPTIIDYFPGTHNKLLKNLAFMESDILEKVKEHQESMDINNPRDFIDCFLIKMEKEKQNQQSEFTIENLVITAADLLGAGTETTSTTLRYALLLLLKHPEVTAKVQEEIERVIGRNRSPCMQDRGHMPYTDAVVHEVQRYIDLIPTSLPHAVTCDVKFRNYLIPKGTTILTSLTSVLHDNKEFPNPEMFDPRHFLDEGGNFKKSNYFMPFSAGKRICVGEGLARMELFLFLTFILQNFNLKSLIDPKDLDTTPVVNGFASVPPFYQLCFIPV
# Mac1 fbg enh – enhancers of CD11b/CD18 adhesion to fibrinogen, primary screen, K562 cells, luminescence. AID 1499, 2009. 0.07% of 93,000 active. activation, % at 10 µM. Integrin beta-2 (Homo sapiens) + Integrin alpha-M (Homo sapiens), P05107+P11215. ATPlite luminescence;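 active = 10 µM primary screen giving 50% or more activity, confirmed by 40% or more on retest at that dose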
# Mac1 fbg inh – inhibitors of CD11b/CD18 adhesion to fibrinogen, primary screen, K562 cells, luminescence; Integrin beta-2 (Homo sapiens) + Integrin alpha-M (Homo sapiens), P05107+P11215; inhibition, % at 10 µM; 0.54% of 93,000 active; ATPlite luminescence; Mn2+ added to activate the integrin;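 active = primary inhibition of 50% or more at 10 µM, then 40% or more on retest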
# CYP2C9 inhib – blockers of cytochrome P450 2C9 activity – biochemical, luminescence, ADME assay, primary screen; P11712; CYP2C9 Supersomes, luciferin-H conversion; inhibition, % at 5 µM; 20% of 96,000 active;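 active = blocking of liver enzyme CYP2C9 beyond about 50% at 5 µM, limit read from the data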
# CYP2C19 inhib – blockers of cytochrome P450 2C19 activity – biochemical, luminescence, ADME assay, primary screen | P33261 | CYP2C19 Supersomes, luciferin-H EGE luminescence, 30 min | inhibition, % at 5 µM | 21% of 96,000 active | AID 778, 2007;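 active = CYP2C19 inhibition above a set limit at 5 µM in the primary screen, cut at about 50% in these data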;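 also: plate controls were negative control wells for no effect and 2.5 mM tranylcypromine positive control for full effect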
# CYP2C9 act – human CYP2C9 activators, primary screen, biochemical, luminescence; AID 1024, 2008; activation factor at 5 µM; Cytochrome P450 2C9 (Homo sapiens), P11712; recombinant CYP2C9, luciferin-H conversion; active compounds read high; factor 1 = untreated enzyme, 0 = blocked; 1.4% of 96,000 active;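 active = activation factor of 2 or more for CYP2C9 at a 5 µM dose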;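 also: 0 = sulfaphenazole-blocked wells and 1 = vehicle-only wells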
# Starred values were filed as active, the others as inactive; . = not tested or not shown.
SMILES,CYP2C19 act,Mac1 fbg enh,Mac1 fbg inh,CYP2C9 inhib,CYP2C19 inhib,CYP2C9 act
O=C(COC(=O)c1cc(-c2cccs2)nn1-c1ccccc1)Nc1ccc(Cl)c([N+](=O)[O-])c1,.,3.3,-1.2,.,.,.
Cc1ccc(S(=O)(=O)N2CCN(c3cc4c(cc3[N+](=O)[O-])n(C)c(=O)n4C)CC2)cc1,0.2,-2.9,-25.2,80.6*,75.8*,0.2
CCCCCOC(=O)Cn1c(N2CCCCCC2)nc2c1c(=O)[nH]c(=O)n2C,0.8,-2.4,3.9,8.8,20.5,0.9
Cc1ccc(OCCSCc2nc3ccccc3[nH]2)cc1,0.4,.,.,62.7*,59.0*,0.4
Cc1noc(C)c1COC(=O)CCN1c2ccccc2Sc2ccccc21,0.1,-0.1,-0.7,97.9*,88.2*,0
C=CCn1c(SCC(=O)NC2CCCC2)nc2scc(-c3ccco3)c2c1=O,0.1,42.0,-13.7,92.5*,87.2*,0.1
Cc1cc(C)nc(-n2nc(C)cc2NC(=O)c2cccc(S(=O)(=O)N3CCCCC3)c2)n1,0.9,15.6,-5.5,27.7,8.4,0.7
CCOc1ccc2cc(S(=O)(=O)N3CCOCC3)ccc2c1,1,-1.6,-2.1,24.0,0.8,0.8
Cc1noc(C)c1CSc1nnc2ccccn12,0.8,0.1,12.8,10.0,21.6,0.9
O=C(N/N=C\c1ccccn1)C1COc2cc3ccccc3cc2O1 (stereo not drawn),0.9,.,.,-3.7,13.8,1
Cc1ccsc1/C=N/N1CCN(C2c3ccccc3-c3ccccc32)CC1,0.7,.,.,88.1*,29.2,0.1
CCOC(=O)c1cnc(SCc2nc(N)nc(Nc3ccccc3OC)n2)nc1N,0.8,4.2,10.6,59.7*,21.0,0.4
CCOC(=O)C1C(=O)NC(c2ccccc2)=NC1c1ccccc1 (stereo not drawn),0.7,.,.,25.1,30.7,0.7
O=C(c1ccccc1)C1C(=O)c2ccccc2C1=O,1,-2.6,7.7,19.8,0.4,0.8
O=C(Cc1ccc(Cl)c(Cl)c1)OCC(=O)c1ccc[nH]1,0.1,-6.0,7.0,51.5*,91.2*,0.5
CCN(CC)S(=O)(=O)c1cccc(C(=O)OCC(=O)N2CC(=O)Nc3ccccc32)c1,0.7,-1.9,2.5,65.5*,33.5,0.3
Cc1cccc(N2CCN(S(=O)(=O)c3c(C)[nH]c(=O)[nH]c3=O)CC2)c1C,0.5,-3.2,-5.8,6.7,50.2*,0.9
COc1ccc(C(=O)N(CC(=O)NC(C)(C)C)c2ccc3c(c2)OCCO3)cc1OC,1.2,2.6,-10.6,-1.0,-17.2,1
Cc1onc(-c2ccccc2Cl)c1C(=O)Nc1ccc(F)c(F)c1,0.1,-6.5,-7.1,69.6*,89.5*,0.3
O=C1CCCN1c1ccc(CNS(=O)(=O)c2ccc(F)cc2)cc1,0.8,0.1,4.6,18.1,20.5,0.8
c1ccc(-n2cnnc2SCc2cn3ccsc3n2)cc1,0.6,-0.8,5.3,32.4,40.9,0.7
CC(C)CCN1CC(O)=C(c2nc3ccccc3[nH]2)C1=N,0.3,-7.7,3.1,59.6*,68.2*,0.4
COc1ccc(C2=C(O)C(C)N(c3ccccc3)C2=N)cc1OC (stereo not drawn),1.1,-1.2,1.4,-25.8,-12.3,1.3
CN(C)C(=O)c1snnc1-c1ccccc1,0.8,0.7,-12.5,21.4,20.4,0.8
COC(=O)c1ccc(N2C(=O)CC(N3CCC(O)(c4ccc(Br)cc4)CC3)C2=O)cc1 (stereo not drawn),0.9,-0.4,-5.4,11.5,11.8,0.9
SMILES,CYP2C19 act,Mac1 fbg enh,Mac1 fbg inh,CYP2C9 inhib,CYP2C19 inhib,CYP2C9 act
Cc1ccc(-n2nnnc2SCC(=O)Nc2ccccc2-c2ccccc2)cc1C,.,1.4,26.1,.,.,.
COc1cc(-c2nc(-c3ccc4c(c3)-c3ccccc3S4(=O)=O)c(-c3ccccc3)[nH]2)cc(OC)c1OC,0.5,-0.4,4.4,42.9,49.6,0.6
CCCCCc1nnc(N)s1,1,-2.2,-4.2,-8.3,4.5,1.1
O=C1CCCN1c1ccc(S(=O)(=O)NCCc2ccc(Cl)cc2)cc1,0.2,0.4,-0.1,84.5*,80.3*,0.2
CCOC(=O)c1c(N)sn(-c2ccccc2C)c1=S,0.7,-5.3,1.6,61.5*,28.4,0.4
CCC(C)(C)C(=O)Nc1ncc(S(=O)(=O)c2ccc([N+](=O)[O-])cc2)s1,0.7,-4.9,28.2,25.7,26.6,0.7
O=C1c2ccccc2NC(c2ccccn2)N1c1ccc(Cl)cc1 (stereo not drawn),0.5,-4.6,-2.6,62.9*,47.9,0.4
Fc1ccccc1CSc1nc2ncccc2[nH]1,0.3,-0.7,7.8,36.4,66.1*,0.6
COc1ccc(C(C(=O)NC2CCCCC2)N(Cc2cccs2)C(=O)Cc2c[nH]c3ccccc23)cc1 (stereo not drawn),0.5,.,.,68.0*,49.2,0.3
Cc1coc(C)c1C(=O)CC1(O)C(=O)N(Cc2ccccc2)c2ccccc21 (stereo not drawn),0,3.0,6.3,39.3,98.5*,0.6
Cc1ccc(NS(=O)(=O)c2cc(C(=O)N3CCOCC3)ccc2C)cc1,1,-1.0,-0.2,3.9,-1.8,1
CC(=O)N1C(=O)C2(C(C#N)=C(N)Oc3c2c(C)nn3-c2ccccc2)c2ccccc21 (stereo not drawn),0.6,5.0,-9.8,81.4*,39.2,0.2
COc1ccc(C(=O)N2CCCC(c3nc(-c4cc(OC)c(OC)c(OC)c4)no3)C2)cc1 (stereo not drawn),0.7,0.7,-1.2,65.7*,30.9,0.3
COc1ccc(C(=O)CSc2nnc(C(CO)NC(=O)c3ccc(OC)cc3)n2C)cc1 (stereo not drawn),0.6,1.3,-10.9,71.4*,43.8,0.3
Cc1ccccc1N(CC(=O)N/N=C/c1ccc(Cl)cc1)C(=O)c1ccccc1,0.3,-0.7,6.3,97.6*,68.4*,0
O=C(c1ccc(Br)s1)N1CCN(c2ncccn2)CC1,0,126.9,-13.5,80.4*,97.6*,0.2
CCc1ccc(/C=C/C(=O)C2C(=O)c3ccccc3C2=O)cc1,1,-10.8,95.3*,59.5*,1.0,0.4
CC(C)C(c1nnnn1C1CCCC1)N1CCCCC1 (stereo not drawn),1.3,-1.4,1.5,-8.3,-32.1,1.1
CCSc1cc(C2C(C(=O)OC)=C(C)NC3=C2C(=O)CCC3)c(C)o1 (stereo not drawn),0.7,0.2,-10.1,22.9,25.3,0.8
Cn1c(=O)c2c(nc(NCc3cccnc3)n2Cc2cccc(C(F)(F)F)c2)n(C)c1=O,0.5,-0.7,-0.9,69.3*,53.1*,0.3
Cc1ccc(Nc2cc(-n3cccn3)ncn2)c(C)c1,0.4,2.3,-17.3,33.1,60.7*,0.7
Cc1cc2ncn(C(=O)c3c(-c4ccccc4Cl)noc3C)c2cc1C,0.6,-3.3,5.0,44.1,37.6,0.6
